Reference: PubChem BioAssay AID1508649 (National Center for Advancing Translational Sciences (NCATS), 2021)
About 830 (1.9%) of roughly 43,000 compounds were called active. Inconclusive results (about 30%) are left out. Rule for the calls: active = clear falling dose curves in both reporters; inconclusive = both reporters move, but less clearly or upward; inactive = either reporter flat; the % is the NLuc reporter signal. The entries come from a sample that favours actives as a whole. Entries that show only a call come without a potency.

Assay: Cell-based coincidence reporter assay to measure PMP22 gene transcription in S16 Pmp22-F2sN cells - Primary screen
Conditions: S16 Pmp22-F2sN Schwann cells (luciferase reporters placed in the Pmp22 gene), FLuc/NLuc coincidence luminescence, 24 h; series mostly up to 57.5 µM
From the text: Assay Provider: Jim Inglese Ph.D. National Center for Advancing Translational Science, National Institutes of Health, Rockville, MD CMT is a heterogeneous group of neurological disorders that affect approximately 1 in 2,500 people. In particular, the most common form of CMT, CMT1A is genetically linked to the duplication of the PMP22 gene which leads to Schwann cell overexpression, thus manifesting itself as a typical case of dose-sensitive diseases. To identify small molecule compounds that can mediate the expression of PMP22 we developed a phenotypic assay screening strategy by utilizing genome editing techniques to construct Schwann cell lines containing novel reporter technology to monitor the transcriptional or translational regulation of PMP22. For high sensitivity we use a bioluminescent reporter system embedded in the 3' UTR of the PMP22 gene (S16(c9) Pmp22-F2sN) to identify compounds that inhibit gene expression. […] We can further discriminate the effect of all transcriptionally active molecules on PMP22 translation or stability with an assay that incorporates a short NLuc peptide (HiBiT) at the C-terminus of expressed PMP22 (S16(f8) PMP22-HiBiT) allowing alpha complementation and luminescence detection of membrane-associated PMP22 protein. These assays were screened against the NCATS Sytravon Library Collection. Miniaturization of these assays to 1536-well plate format for quantitative high throughput screening (qHTS) yielded rich data sets immediately from the qHTS assay (S16(c9) Pmp22-F2sN), when compared with data from a cell viability assay (Cell TiterGlo) to identify compounds that decreased the output signals through cellular toxicity to streamline the selection process of actives for subsequent characterization using the HiBiT assay (S16(f8) PMP22-HiBiT).
Cell-based coincidence reporter assay to measure PMP22 gene transcription in S16 Pmp22-F2sN cells PROTOCOL TABLE (format as described by Inglese J, Shamu CE and Guy RK. 2007) SEQUENCE No. (e.g., 1, 2, 3, etc.); […] (e.g., Cells, Incubation, Reagent, etc.); VALUE and DESCRIPTION. 1. Cells. Add 500-1,000 cells in 4 uL in growth media (DMEM High Glucose, No Phenol Red media + 10% heat-inactivated FBS + 1% Pen/Strep supplemented media) per well into Greiner 1536-well white/solid bottom high base, TC-treated plates. 2. Compounds. Library compounds and controls added at 23nL per well, transferred by Pin Tool. 3. Incubation. Incubate plates at 37C, 5% CO2, 95% RH for 24 h. 4. Reagent. Add 3.5uL Nano-Glo Dual-Luciferase Reporter Assay System reagent 1: Lysis and FLuc reagent per well of Greiner 1536-well plates. 5. Incubation. Incubate plates at room temperature for 10 min., protect from light. 6. Detector. FLuc luminescence measured using CCD-based camera (Viewlux). 7. Reagent. Add 3.5uL Nano-Glo Dual-Luciferase Reporter Assay System reagent 2: Stop&Glo reagent per well of Greiner 1536-well plates. 8. Incubation. Incubate plates at room temperature for 10 min., protect from light. 9. Detector. NLuc luminescence measured using CCD-based camera (Viewlux). NOTES (numbers refer to Sequence numbers above; values are from representative experiments) 6. Luminescence Read #1 (FLuc): Clear filter; Exposure = 10 sec, Gain = High, Speed = Slow, Binning = 2X 9. Luminescence Read #2 (NLuc): Clear filter; Exposure = 1 sec, Gain = High, Speed = Slow, Binning = 2X REFERENCES: 1. Inglese J, Shamu CE and Guy RK, Reporting data from high throughput screening of small molecule libraries, Nature Chemical Biology, 2007, 3(8): 438-441. doi.org/10.1038/nchembio0807-438 2. Yasgar A, Shinn P, Jadhav A, Auld DS, Michael S, Zheng W, Austin CP, Inglese J and Simeonov A, Compound Management for Quantitative High-Throughput Screening. J. Assoc. Lab. Auto., 2008, 13: 79-89. doi: 10.1016/j.jala.2007.12.004
Potency is the fitted concentration of half-maximal effect.

| SMILES | Potency |
| --- | --- |
| COc1ccccc1-c1cc(C(F)(F)F)nc(S(=O)(=O)CCCC(=O)Nc2ccc(F)cc2F)n1 | 11.3 µM (active) |
| CCOC(=O)c1c(C)[nH]c(CCC(=O)NCCCN2CCN(c3cc(C)ccc3C)CC2)c1C | 12.1 µM (active) |
| O=S(=O)(Nc1ccc2nc(-c3cccc(Cl)c3)oc2c1)c1ccccc1 | inactive |
| CCn1cc(C(=O)NCc2ccc(C)cc2)c(=O)c2cc(S(=O)(=O)N3CCc4ccccc4C3)ccc21 | inactive |
| CCCn1c(=N)c(C(=O)NCc2ccccc2)cc2c(=O)n3cccc(C)c3nc21 | 2.24 µM (active) |
| O=C(CSc1nc(=O)n(Cc2cccnc2)c2c1CCC2)Nc1ccc(F)cc1F | inactive |
| COc1cccc(CNC(=O)C(NS(=O)(=O)c2ccc3nc(C)sc3c2)C(C)C)c1 (stereo not drawn) | inactive |
| COc1cc(NC(=O)NCC2CCN(Cc3ccc(C)cc3)CC2)cc(OC)c1OC | inactive |
| Cc1ccc2oc(C(=O)Nc3ccc(S(=O)(=O)N4CCCCCC4)cc3)cc(=O)c2c1 | inactive |
| COc1ccc(S(=O)(=O)Nc2cc3c(C(=O)OC(C)C)c(C)oc3c3ccccc23)cc1 | 11.3 µM (active) |
| COc1ccc(OC)c(CCNC(=O)CCCn2c(=O)c3cccn3c3cccnc32)c1 | inactive |
| CCOc1ccccc1NC(=O)Cn1nnc(C(=O)Nc2ccc(C)c(C)c2)c1N | inactive |
| NC(=O)CSc1nc2c(oc3ccccc32)c(=O)n1Cc1ccccc1 | inactive |
| Cc1ccc2nc(COc3ccc(NC(=O)COc4ccccc4F)cc3)cc(=O)n2c1 | inactive |
| CCc1ccc(NC(=O)c2cc(S(=O)(=O)N3CCCC(C)C3)cn2C)cc1 (stereo not drawn) | inactive |
| CCc1ccc2oc(-c3ccc(C)c(NC(=O)/C=C/c4ccco4)c3)nc2c1 | inactive |
| Cc1cccc(NC(=O)CN(c2ccc(C(C)C)cc2)S(=O)(=O)c2c(C)nn(C)c2C)c1C | inactive |
| COc1cc(NC(=O)c2nc3ccccc3nc2C)cc(OC)c1OC | inactive |
| COc1ccc(/C=C/c2noc(-c3ccccc3O)n2)cc1OC | inactive |
| Cc1ccccc1CNC(=O)C(=O)NCC(c1cccs1)S(=O)(=O)c1cccs1 (stereo not drawn) | inactive |
| Cc1ccc(C(=O)N2c3ncnn3C3(CCCCC3)[C@@H]3CCCC[C@@H]32)cc1 | inactive |
| Cc1ccc2nc(COc3cccc(NC(=O)Nc4ccc(C)c(Cl)c4)c3)cc(=O)n2c1 | inactive |

| SMILES | Potency |
| --- | --- |
| CCc1ccc(Nc2nn3c(=O)c4cc5c(cc4nc3s2)OCO5)cc1 | inactive |
| Cc1ccc(CNC(=O)CSc2c3c(nc4cc(Cl)ccc24)CCCC3)cc1 | inactive |
| CCOCCCNC(=O)c1cc2c(=O)n3ccccc3nc2s1 | inactive |
| Cc1cc(C)nc(NS(=O)(=O)c2ccc(NC(=O)c3cc(=O)c4ccc(C)c(C)c4o3)cc2)n1 | inactive |
| CCOc1ccc(CNCc2c(C(=O)O)c(C)n(Cc3cccc(OC)c3)c2C)cc1OC | inactive |
| CCN(CC)C(=O)CSc1nc2ccsc2c(=O)n1Cc1ccccc1Cl | inactive |
| COc1ccc(C)cc1N(C)C(=O)c1c(C)oc2ncnc(N3CCOCC3)c12 | inactive |
| Cc1ccc(CCNC(=O)c2nnc(Cc3cccc(F)c3)o2)cc1 | inactive |
| CCc1ccc(NC(=O)c2nn(-c3ccc(C)cc3)c(=O)n(C)c2=O)cc1 | inactive |
| COc1cccc(CNC(=O)c2nnn(CC(=O)Nc3cc(Cl)ccc3C)c2N)c1 | inactive |
| O=C(CSc1oc(-c2ccc(F)cc2)nc1S(=O)(=O)c1ccc(Br)cc1)NC1CCCCC1 | inactive |
| COc1ccc(NS(=O)(=O)c2cc3c(cc2C)N(C(C)=O)CCO3)cc1 | inactive |
| COc1ccc(CNC(=O)C2=Cc3cccc(OC)c3OC2)cc1OC | inactive |
| Cc1ccccc1CNC(=O)CSc1nnc(C)c2c(C)n(-c3ccccc3)nc12 | 16.8 µM (active) |
| O=C(Cn1nc(Cc2cccnc2)c2ccccc2c1=O)N1CCN(c2ccccc2F)CC1 | inactive |
| COc1ccccc1CCNC(=O)c1cccn1-c1nnc(N2CCCCC2)s1 | inactive |
| Cc1ccc(-c2noc(CSc3nnc(-c4ccc(Cl)cc4)n3C)n2)cc1 | inactive |
| COc1cccc(NC(=O)N2CCN(C(=O)c3nsc4ccccc34)CC2)c1 | inactive |
| Cc1cc(C)cc(NC(=O)Cc2csc(C)n2)c1 | inactive |
| CCOC(=O)C1CCN(C(=O)CSc2c3c(nc4ccc(Cl)cc24)CCCC3)CC1 | 18.9 µM (active) |
| CCOC(=O)c1ccc(NC(=O)CSc2nc3c([nH]c4ccccc43)c(=O)n2C)cc1 | 14.1 µM (active) |
| O=C(CCS(=O)(=O)c1ccccc1)N(Cc1cccnc1)c1nc2c(F)cccc2s1 | 10.6 µM (active) |

| SMILES | Potency |
| --- | --- |
| CCCn1c2ccccc2c2cnn(CC(=O)N3CCCC(C(=O)OCC)C3)c(=O)c21 (stereo not drawn) | inactive |
| COc1cc(OC)c(NC(=O)c2nc(-c3ccncc3)no2)cc1Cl | inactive |
| COc1ccc(C(=O)N2CCC(c3nc4ccccc4o3)CC2)cc1 | inactive |
| O=C(CSc1oc(-c2ccco2)nc1S(=O)(=O)c1ccc(Cl)cc1)c1ccccc1 | inactive |
| CCOC(=O)c1c(NC(=O)c2cc(CC)on2)sc(C(C)=O)c1C | inactive |
| CCOC(=O)c1c(C)[nH]c(C)c1S(=O)(=O)N(C)CC(=O)N1CCN(c2ccccc2)CC1 | inactive |
| COc1ccc(-c2nc(S(=O)(=O)c3ccccc3)c(N3CCCCC3)o2)cc1 | inactive |
| Cc1cc(C)c(NC(=O)CSc2nc3ccncc3[nH]2)c(C)c1 | inactive |
| Cc1cc2oc(C(=O)N(Cc3ccc(Cl)cc3)Cc3ccco3)c(C)c2cc1Cl | inactive |
| CC1CCN(S(=O)(=O)c2ccc3c(c2)N(CC(=O)NCCc2ccccc2)C(=O)CO3)CC1 | inactive |
| CCCN1C(=O)C(O)(CC(=O)c2ccc(CC)cc2)c2cc(Br)ccc21 (stereo not drawn) | 12.6 µM (active) |
| Cc1cccc(C2CC(=O)Oc3c2c(=O)n(C)c2ccccc32)c1 (stereo not drawn) | inactive |
| COc1cccc(C(=O)Nc2ccc3nc4n(c(=O)c3c2)CCCCC4)c1 | inactive |
| CCOC(=O)c1ccc(NC(=O)Cn2c(=O)n(-c3ccc(C)cc3)c(=O)c3c2cnn3C)cc1 | inactive |
| CC(=O)c1ccc(N2CCN(C3C(=O)c4ccccc4N3C(C)=O)CC2)cc1 (stereo not drawn) | inactive |
| CCC(=O)N1CCc2cc(S(=O)(=O)NC(CC(C)C)C(=O)NCCc3cccc(C)c3)ccc21 (stereo not drawn) | inactive |
| O=C(CSc1nnc(-c2ccccc2F)o1)Nc1cccc(C(F)(F)F)c1 | inactive |
| O=C(C1COc2ccccc2O1)N(Cc1cccnc1)c1nc2c(F)cc(F)cc2s1 (stereo not drawn) | inactive |
| Cc1cccc(C(=O)Nc2ccc(-c3nc4ncccc4o3)cc2C)c1 | inactive |
| Brc1ccc(-c2noc(-c3ccccc3)n2)o1 | inactive |
| CSc1oc(-c2cccs2)nc1S(=O)(=O)c1ccc(Br)cc1 | inactive |
| CC1=C(C(=O)OCc2ccc(C)cc2)C(c2ccccc2Cl)CC(=O)N1 (stereo not drawn) | inactive |

| SMILES | Potency |
| --- | --- |
| CC(C)(C)c1ccc(C(=O)NCC(c2ccco2)S(=O)(=O)c2ccc(F)cc2)cc1 (stereo not drawn) | 15.8 µM (active) |
| Cc1cccc(-n2c(SCC(N)=O)nc3c(oc4ccccc43)c2=O)c1 | inactive |
| Cc1c(-c2nc(-c3ccc4c(c3)OCO4)no2)nnn1-c1ccc(Br)cc1F | inactive |
| Cc1ccc(C)c(N2CCN(C(=O)CCc3c(C)nc4c(c3C)c(=O)n(C)c(=O)n4C)CC2)c1 | inactive |
| Fc1cccc(-n2ncc3c2ncn2nc(-c4ccccc4Cl)nc32)c1 | inactive |
| CC(=O)N1CCCc2cc(S(=O)(=O)N3CCCC(C(=O)N4CCN(c5cccc(Cl)c5)CC4)C3)ccc21 (stereo not drawn) | 10 µM (active) |
| Cc1ccc(-c2cc(C(F)(F)F)c(C#N)c(SCC(=O)Nc3ccccc3)n2)cc1 | inactive |
| CCOc1ccc(N(Cc2ccccc2)C(=O)c2nc(S(C)(=O)=O)ncc2Cl)cc1 | 1.5 µM (active) |
| COc1ccc(-c2nn3c(-c4ccc(OC)cc4)nnc3c3ccccc23)cc1 | inactive |
| COc1cc(OC)cc(-c2nc3nc(C)c(CCC(=O)Nc4ccc(C)cc4)c(C)n3n2)c1 | inactive |
| COc1ccccc1NC(=O)CN1C(=O)c2ccccc2Sc2ccc(C(=O)N3CCCC3)cc21 | inactive |
| CC1=C(C(=O)OCc2ccc(C)cc2)C(c2c(Cl)cccc2Cl)CC(=O)N1 (stereo not drawn) | inactive |
| CCOC(=O)C1=C(c2ccccc2)Nc2ncnn2C1c1ccc(Cl)cc1 (stereo not drawn) | inactive |
| CCOC(=O)C1CCN(c2ncnc3c2c(-c2ccccc2)cn3-c2cccc(C)c2)CC1 | inactive |
| O=c1cc(COc2cccc(C(F)(F)F)c2)nc2sc3c(n12)CCCC3 | inactive |
| CCOC(=O)c1ccc(N2C(=O)c3n[nH]c(C)c3C2c2ccc(O)c(OC)c2)cc1 (stereo not drawn) | 7.51 µM (active) |
| CCOC(=O)c1c(C)[nH]c(CCC(=O)NCCCN2CCN(c3cccc(Cl)c3)CC2)c1C | 17.9 µM (active) |
| COc1ccccc1CNC(=O)C(=O)NCC(c1ccco1)S(=O)(=O)c1ccc(F)cc1 (stereo not drawn) | inactive |
| CCOC(=O)c1ccc(NC(=O)C2CC(=O)NC(=Nc3ccc(C)c(C)c3)S2)cc1 (stereo not drawn) | inactive |
| CCS(=O)(=O)c1nc(S(=O)(=O)c2ccc(C)cc2)c(NCc2ccc(Cl)cc2)s1 | inactive |
| Cc1ccc(-n2c(=O)c3cccnc3n2CC(=O)NCc2ccc(F)cc2)cc1C | inactive |
| Cc1nc2ccc(S(=O)(=O)NC(C(=O)NCc3ccccc3Cl)C(C)C)cc2s1 (stereo not drawn) | inactive |
